# Source: PubChem BioAssay AID504652 (National Center for Advancing Translational Sciences (NCATS), 2011)
# In all, about 360,000 compounds went through this assay and about 11,000 (3.1%) were called active. Rule as the data show it: active = activity change below about -30%; inactive = the rest. For the sample, actives were picked, then their nearest neighbours and some compounds at random.
# Target: D(1A) dopamine receptor (Homo sapiens) (UniProt P21728)
# Test: Antagonist of Human D 1 Dopamine Receptor: qHTS
# Conditions: HEK293 TREx D1 cells, calcium flux, dopamine EC80; at 10 µM; active compounds read low
# Source text: Dopamine receptors (DARs) are involved in the etiology and/or therapy of a number of neuropsychiatric and endocrine disorders. For instance, all receptor-based antiparkinsonian drugs work via stimulating the […] DAR subtype whereas all FDA-approved antipsychotic agents are antagonists of this receptor. […] There are three different types of allosteric modulators that we are seeking, two of which will stimulate or augment receptor signaling, allosteric agonists and potentiators, while the third, allosteric antagonists, will attenuate receptor signaling. The present primary screening assay measures compound antagonism after an EC80 addition of dopamine by tracking calcium flux in a […], inducible Hek293 Trex D1 cell line. NIH Chemical Genomics Center [NCGC] NIH Molecular Libraries Probe Centers Network [MLPCN] MLPCN Grant: NS064831-01 Assay Submitter (PI): David Sibley
# Freshly passaged cells are plated in 1536 well black, clear bottom plates at a density of 4000 cells/well in 3 ul of complete media containing 1x tetracycline inducer. After an overnight incubation at 30 C in 5% CO2, cells are loaded with 2 ul of the no wash Calcium Assay Kit (ABD Bioquest) and incubated at room temperature for 30 to 90 minutes. Agonist read: A 10 cycle (1 second/cycle) baseline measurement is taken and then the FDSS online 1536 pintool delivers 23 nl of compound library (as well as dopamine controls) to the plate. The plate is measured for kinetically at 1 cycle/sec for 180 seconds. Following the 180 second read, 1 ul of an EC80 (negative modulation assay) is delivered by an onboard pipette head. Measurements are taken kinetically for an additional 180 seconds.
# % is scaled to controls: 0 for no effect and ±100 for the full control effect.
# Chain of D(1A) dopamine receptor (Homo sapiens) (P21728 whole entry, looked up): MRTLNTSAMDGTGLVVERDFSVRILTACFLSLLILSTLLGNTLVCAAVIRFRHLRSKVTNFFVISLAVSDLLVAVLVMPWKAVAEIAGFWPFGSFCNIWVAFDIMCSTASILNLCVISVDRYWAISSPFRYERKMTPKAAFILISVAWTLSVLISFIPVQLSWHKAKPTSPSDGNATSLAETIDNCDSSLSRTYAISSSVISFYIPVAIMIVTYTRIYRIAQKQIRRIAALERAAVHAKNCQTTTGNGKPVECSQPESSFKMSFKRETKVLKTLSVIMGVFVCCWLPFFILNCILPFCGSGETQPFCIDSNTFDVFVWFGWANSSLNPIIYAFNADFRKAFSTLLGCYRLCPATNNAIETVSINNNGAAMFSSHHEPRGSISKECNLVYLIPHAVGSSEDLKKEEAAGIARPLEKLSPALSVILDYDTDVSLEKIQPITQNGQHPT
row,SMILES,"activity change, negative = inhibition"
1,Cc1cccc(N2CCN(C3=C(c4ccccc4)C(=O)c4ccccc43)CC2)c1C,18% (inactive)
2,Cc1ccc(S(=O)(=O)NC(N)=NCCC[C@@H](NC(=O)CNC(=O)c2ccccc2)C(=O)Nc2cc(C(F)(F)F)ccc2Cl)cc1,4.94% (inactive)
3,COc1ccc(/C=C/C(=O)Nc2c(C)nn(C)c2C)cc1COc1ccc(Br)cc1,9.14% (inactive)
4,COc1ccc(-n2c(C)nc3c(cnn3-c3ccc(F)cc3)c2=O)cc1,-26.8% (inactive)
5,Brc1cccc(-c2nnc3n2CCC3)c1,4.2% (inactive)
6,O=c1cc2nc(-c3ccccc3)nc(SCCOc3ccc(Cl)cc3)n2[nH]1,-2.6% (inactive)
7,Cc1ccc(NS(=O)(=O)c2ccc3c(c2)n(C)c(=O)c(=O)n3C)c(C)c1,3.25% (inactive)
8,COc1cccc(NC(C)=[N+](C)CCNS(=O)(=O)c2ccc(Cl)cc2)c1,-6.9% (inactive)
9,Cc1cc(C)cc(NC(c2nnc(-c3cccc(F)c3)o2)c2ccc(F)cc2Cl)c1 (configuration not stated),12.4% (inactive)
10,Cc1ccc(NC(=S)NCc2ccccc2Cl)c(C)c1,-39.4% (active)
11,Fc1ccc2[nH]c3c(N4CCN(Cc5ccc6c(c5)OCO6)CC4)ncnc3c2c1,-7.57% (inactive)
12,CCOC(=O)N1CCc2c(sc(NCc3cccc(F)c3)c2C(=O)Nc2ccccc2OCC)C1,-17.6% (inactive)
13,Cc1nc(N)[nH]c(=O)c1Oc1cccc(C(F)(F)F)c1,7.25% (inactive)
14,Cc1ccc(CSc2ccc(S(=O)(=O)N3CCCCC3)cn2)cc1,2.76% (inactive)
15,Cc1ccc(Cl)cc1N1CCN(C(=O)CN2C(=O)COc3ccc(S(=O)(=O)N4CCOCC4)cc32)CC1,3.53% (inactive)
16,COCc1ccc(C(=O)N2CCc3c([nH]c4ccccc34)C2c2ccccn2)s1 (configuration not stated),-33.8% (active)
17,COc1ccccc1-c1cc(C(F)(F)F)nc(S(=O)(=O)CCCC(=O)Nc2ccc(F)cc2F)n1,-9.9% (inactive)
18,COc1ccc2c(c1)c(N1CCCC1=O)c(C(=O)Nc1ccc(OC)c(Cl)c1)n2C,11.9% (inactive)
19,Cc1nc(SCc2ccc(F)cc2)c([N+](=O)[O-])[nH]1,8.5% (inactive)
20,CC(C)Oc1ccc(CN2CCC(n3nccc3NC(=O)c3cccnc3)CC2)cc1,8.77% (inactive)
21,Cc1ccc(C)c(Cn2c(C(=O)O)c(CNCc3cccs3)c3ccccc32)c1,57.2% (inactive)
22,COc1ccc(CNC(=O)COC(=O)c2c(C)nn(-c3ccccc3)c2C)cc1OC,-26% (inactive)
23,COC(=O)c1ccc(C2C(Oc3ccccc3C)C(=O)N2CCc2ccc(OC)c(OC)c2)cc1 (configuration not stated),-49.6% (active)

row,SMILES,"activity change, negative = inhibition"
1,COc1ccccc1CNC(=O)C(Cc1ccccc1)NS(=O)(=O)c1ccc2c(c1)oc(=O)n2C (configuration not stated),3.15% (inactive)
2,CC(=O)N(OCc1ccc(OC(C)C)c(Cl)c1)C(C)=O,-4.21% (inactive)
3,OCCC1CN(Cc2ccc(Oc3ncccn3)cc2)CCN1CCc1ccccc1 (configuration not stated),-6.31% (inactive)
4,Cc1ccc2nc(N(CCN(C)C)C(=O)C3=COCCO3)sc2c1,-34.5% (active)
5,O=C(NCCCN1CCOCC1)c1ccccc1NS(=O)(=O)c1ccc(F)cc1,-51.4% (active)
6,O=C(CN1C(=O)COc2ccccc21)Nc1ccc(F)cc1,4.15% (inactive)
7,Cn1c(=O)c(C(=O)O)nn(-c2ccccc2)c1=O,-4.78% (inactive)
8,O=C(CNC(=O)c1ccc(Cl)cc1Cl)OC(C(=O)Nc1cc(C(F)(F)F)ccc1Cl)c1ccccc1 (configuration not stated),6.17% (inactive)
9,COc1ccccc1C1C(C(=O)N2CCCCC2)=C(C)Nc2nc3ccccc3n21 (configuration not stated),3.49% (inactive)
10,COc1ccc(CNC(=O)c2ccc(NC(=O)N3CC4CCCN4c4ccccc43)cc2)cc1 (configuration not stated),40.5% (inactive)
11,O=C(Nc1ccc2c(c1)OCO2)c1cc(-c2cccc(Cl)c2)on1,-3.15% (inactive)
12,CCOc1ccc2oc(=O)cc(CN3CCN(C(=O)c4ccc(F)cc4)CC3)c2c1,-25% (inactive)
13,CNC(=O)c1[nH]cnc1C(=O)N[C@@H](CC(C)C)C(=O)OC(C)(C)C,-1.57% (inactive)
14,COc1ccc2cc1Oc1ccc(cc1)C[C@H]1c3cc(c(OC)cc3CCN1C)Oc1c(O)c(OC)cc3c1[C@H](C2)N(C)CC3,-27.6% (inactive)
15,Cc1ccc2c(=O)c(C(=O)c3ccc(Cl)cc3)cn(CC(=O)NC3CCCCC3)c2n1,-2.17% (inactive)
16,CN(C)Cc1ccccc1C1(O)c2ccccc2CSc2ccccc21 (configuration not stated),-0.848% (inactive)
17,NC(=O)c1ccc(NC(=O)COC(=O)c2c3c(nc4ccccc24)/C(=C\c2ccc4c(c2)OCO4)CCC3)cc1,-7.23% (inactive)
18,Cc1ccc(NC(=O)c2oc3ccc(S(=O)(=O)N4CCCCC4)cc3c2C)cc1Cl,0.571% (inactive)
19,O=C(NCc1ccco1)c1cc2sccc2n1Cc1ccc(F)cc1,-8.06% (inactive)
20,O=C(O)CCC(=O)N(Cc1ccccc1)Cc1ccccc1,-11.6% (inactive)
21,CCN(Cc1ccccc1)C(=O)c1cn(-c2cccc(OC)c2)c(=O)c2ccccc12,-4.13% (inactive)
22,CC(=O)N[C@@H](C)C(=O)N1CCC(n2nccc2NC(=O)CCCc2ccccc2)CC1,-35.7% (active)
23,COC(=O)c1ccc(NC(=S)Nc2cccc(C)n2)cc1,-4.64% (inactive)

row,SMILES,"activity change, negative = inhibition"
1,CCOc1ccc(-c2nonc2NC(=O)c2oc3ccc(CC)cc3c2C)cc1,-6.14% (inactive)
2,Cc1ccccc1Nc1nc(N)nc(COC(=O)CCC(=O)c2ccc(F)cc2)n1,-23.2% (inactive)
3,COc1ccc(NC(=O)CN2CCCN(Cc3ccccc3)S2(=O)=O)cc1,-2.48% (inactive)
4,Cc1ccc(N2CC(C(=O)Nc3ccc(N(C)C)cc3)CC2=O)cc1Cl (configuration not stated),2.7% (inactive)
5,COc1cc(CCC(=O)Nc2ccncc2Cl)cc(OC)c1OC,1.11% (inactive)
6,Cc1ccccc1CNC(=O)c1cccc(NC(=O)c2nsc3ccccc23)c1,3.86% (inactive)
7,Cc1ccc(Cl)cc1NC(=O)C(C)n1nnc2sc(-c3ccccc3)cc2c1=O (configuration not stated),-1.65% (inactive)
8,CCc1cc2c(cc3c(=O)n(CC(=O)NCCc4ccc(OC)c(OC)c4)ncn32)s1,-0.482% (inactive)
9,CN1CCN(c2ccc(NC(=O)COc3ccc(Cl)cc3Cl)cc2)CC1,-32% (active)
10,CCCN(CCC)S(=O)(=O)c1ccc(C(=O)Nc2sc3c(c2C(=O)OC)CCN(CC)C3)cc1,27% (inactive)
11,CCC1SC2=NCCN2C1(O)c1ccc(Cl)cc1 (configuration not stated),-31.5% (active)
12,COc1cc(CNCCSc2nnnn2C)ccc1OCc1ccc(Cl)cc1Cl,0.753% (inactive)
13,CCOc1ccc(C(=O)Nc2ccc3nc4c(c(Nc5ccccc5OC)c3c2)CCCC4)cc1,-7.4% (inactive)
14,COc1ccc(CNC(=O)C2CC(c3ccc(C(F)(F)F)cc3)=NO2)cc1 (configuration not stated),-1.82% (inactive)
15,COc1cccc(C(O)Cc2nc3ccccc3n2C)c1OC (configuration not stated),5.85% (inactive)
16,Cc1ccc(Nc2c3c(nc4ccccc24)CCC3)cc1,-39.1% (active)
17,COc1cccc(Cn2c(CNS(=O)(=O)c3ccc(Cl)s3)nc3cccnc32)c1,25.3% (inactive)
18,Cc1ccc(C)c(N2CCN(CCCNC(=O)Nc3ccc(Cl)cc3)CC2)c1,-58.4% (active)
19,CCCc1cc(C(=O)Nc2ccc(C(=O)OC)cc2)cs1,-31.2% (active)
20,O=C(COc1ccccc1F)OCc1cc(=O)n2nc(C3CCCCC3)sc2n1,11% (inactive)
21,COc1ccc(C(=O)OCC(=O)Nc2ccc3[nH]c(=O)[nH]c3c2)c(OC)c1OC,-37.4% (active)
22,O=C(NCCNc1ccccc1[N+](=O)[O-])c1ccccc1F,18.2% (inactive)
23,COc1ccc(C2=NC3(CCCCC3)N(CC(=O)Nc3ccc(C(C)C)cc3)C2=O)cc1,-5.42% (inactive)

row,SMILES,"activity change, negative = inhibition"
1,CCOc1ccc(CNC(=O)C2CCN(c3nnc(-n4cccc4CNc4ccc(C)cc4)s3)CC2)cc1OC,4.12% (inactive)
2,CC1=Nc2cc(C(=O)N3CCC(C)CC3)ccc2Sc2ccc(Cl)cc21,5.84% (inactive)
3,CCOC(=O)c1cccc(NC(=O)C2CCCN(S(=O)(=O)c3cnc[nH]3)C2)c1 (configuration not stated),-31.2% (active)
4,OCCC1CN(Cc2cnc(-c3ccccc3)s2)CCN1CCc1ccccc1 (configuration not stated),-3.13% (inactive)
5,CCOc1ccc(C(=O)Nc2ccc(S(=O)(=O)NCC3CCCO3)cc2)cc1OCC (configuration not stated),-38.2% (active)
6,O=C(Nc1ccc(Br)cc1)c1ccc(Br)c(S(=O)(=O)NCc2ccccc2)c1,-21.6% (inactive)
7,CCOc1ccc(C(=O)NC(=S)Nc2ccc(N3CCOCC3)c(Cl)c2)cc1[N+](=O)[O-],-18.8% (inactive)
8,COc1cc(OC)c2ccc(=O)oc2c1C(CCN1CCN(c2ccccc2)CC1)c1ccc2c(c1)OCO2 (configuration not stated),-83.8% (active)
9,NS(=O)(=O)c1ccc(CNC(=O)c2cccc(Oc3ccccc3)c2)cc1,-38.4% (active)
10,COc1cccc(C(=O)Nc2ccc(-c3cc(C(F)(F)F)nn3-c3ccccc3)cc2)c1,-9.33% (inactive)
11,CC(=O)Oc1cccc(N2C(=O)CC(Nc3ccc(N4CCOCC4)cc3)C2=O)c1 (configuration not stated),9.21% (inactive)
12,O=C(CN1CCCCC1)Nc1ccccc1C(=O)NC1CC1,6.93% (inactive)
13,COc1ccc(C(=O)NCCNc2ccc([N+](=O)[O-])cn2)cc1,-8.65% (inactive)
14,Cc1ccc(C(=O)c2ccc(N3CCN(C)CC3)c([N+](=O)[O-])c2)cc1,-41.9% (active)
15,Cc1c(Cl)cccc1NC(=O)N1CCN(C(=O)c2nsc3ccccc23)CC1,-9.22% (inactive)
16,Fc1ccc(CN2CCc3nc(Nc4ccccc4)ncc3C2)cc1F,5.84% (inactive)
17,COc1ccc(NC(=O)CCN2CCCC2)c(OC)c1,0.848% (inactive)
18,COc1cc(Br)cc2cc(S(=O)(=O)c3ccccc3)c(=O)oc12,-1.47% (inactive)
19,Clc1cccc(-n2ncc3c(NCCc4ccccc4)ncnc32)c1,-27.8% (inactive)
20,CCCCCCCCCCCCN1C(=O)CSC1c1cccnc1 (configuration not stated),-34.3% (active)
21,S=C(Nc1ccc(Br)cc1Cl)NC1CCN(Cc2ccccc2)CC1,-18.2% (inactive)
22,Cc1c(C(=O)NCC2CCCO2)sc2nc(-c3ccccc3)cn12 (configuration not stated),2.03% (inactive)
23,O=C(Nc1cccc(O)c1)c1ccc(C(=O)c2ccccc2)o1,-9.29% (inactive)
